Measured values as given in PubChem BioAssay AID1159580 (chemical genetic matrix, 2015).
Values joined by “and” are separate entries in the source; they are usually repeats but may differ in a detail not shown here. Identical values can stand only once. Out of some 5,500 compounds screened, about 2,000 (36%) were called active. Not shown: some 18% with an inconclusive outcome. Cut-off read from the data, not from the text of the source: active = normalized growth mostly below about 0.91 (no sharp cut-off); inconclusive = no clear call, values can overlap the other calls; inactive = mostly above about 0.92. Some of the results follow.

Test: chemical genetic growth profiling, strain panel (AID 1159580);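 note: tested at 20 µM; growth read once vehicle control cultures reached saturation at 30 °C; 1 = growth at the plate median or of vehicle wells; lower values mean less growth of the strain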
Settings: growth OD

Measured: normalized growth

Nc1nc(N)c2nc(CNc3ccc(C(=O)NC(CCC(=O)O)C(=O)O)cc3)cnc2n1 (stereo unspecified)
inactive: S. cerevisiae deletion strains, locus YKL009W, strain mrt4, stronger effect = lower value 0.972 | S. cerevisiae deletion strains, locus YKL068W, stronger effect = lower value 0.981 | S. cerevisiae deletion strains, locus YKL085W, strain MDH1 (second series), stronger effect = lower value 0.986 | S. cerevisiae deletion strains, locus YKL085W, strain MDH1, stronger effect = lower value 0.986 | S. cerevisiae deletion strains, locus YKL160W, strain elf1, stronger effect = lower value 0.968 | S. cerevisiae deletion strains, locus YKL190W, strain CNB1, stronger effect = lower value 1.01 | S. cerevisiae deletion strains, locus YKR001C, strain vps1, stronger effect = lower value 0.989 | S. cerevisiae deletion strains, locus YKR026C, strain gcn3, stronger effect = lower value 0.997 | S. cerevisiae deletion strains, locus YKR091W, strain srl3, stronger effect = lower value 0.99 | S. cerevisiae deletion strains, locus YLL001W, strain dnm1, stronger effect = lower value 0.941 | S. cerevisiae deletion strains, locus YLL026W, stronger effect = lower value 0.996 | S. cerevisiae deletion strains, locus YLL041C, strain sdh2, stronger effect = lower value 0.971 | S. cerevisiae deletion strains, locus YLR027C, strain aat2, stronger effect = lower value 1 | S. cerevisiae deletion strains, locus YLR039C, strain RIC1, stronger effect = lower value 1.01 | S. cerevisiae deletion strains, locus YLR058C, strain SHM2, stronger effect = lower value 1 | S. cerevisiae deletion strains, locus YLR102C, strain apc9, stronger effect = lower value 0.972 | S. cerevisiae deletion strains, locus YLR221C, strain rsa3, stronger effect = lower value 1.06 | S. cerevisiae deletion strains, locus YLR258W, strain gsy2, stronger effect = lower value 0.974 | S. cerevisiae deletion strains, locus YLR262C, strain YPT6 (second series), stronger effect = lower value 1.03 | S. cerevisiae deletion strains, locus YLR262C, strain YPT6, stronger effect = lower value 0.952 | S. cerevisiae deletion strains, locus YLR268W, strain sec22, stronger effect = lower value 0.977 | S. cerevisiae deletion strains, locus YLR320W, strain mms22, stronger effect = lower value 1.05 | S. cerevisiae deletion strains, locus YLR330W, strain CHS5, stronger effect = lower value 1.01 | S. cerevisiae deletion strains, locus YLR342W, strain FKS1 (second series), stronger effect = lower value 1.07 | S. cerevisiae deletion strains, locus YLR342W, strain FKS1, stronger effect = lower value 1.01 | S. cerevisiae deletion strains, locus YLR357W, strain rsc2, stronger effect = lower value 0.963 | S. cerevisiae deletion strains, locus YLR370C, strain arc18, stronger effect = lower value 0.99 | S. cerevisiae deletion strains, locus YLR371W, strain rom2, stronger effect = lower value 0.973 | S. cerevisiae deletion strains, locus YLR384C, strain iki3, stronger effect = lower value 0.988 | S. cerevisiae deletion strains, locus YLR418C, strain cdc73, stronger effect = lower value 1.02 | S. cerevisiae deletion strains, locus YML016C, strain PPZ1, stronger effect = lower value 0.992 | S. cerevisiae deletion strains, locus YML032C, strain rad52, stronger effect = lower value 1.01 | S. cerevisiae deletion strains, locus YML120C, strain ndi1, stronger effect = lower value 0.979 | S. cerevisiae deletion strains, locus YML124C, strain tub3, stronger effect = lower value 0.988 | S. cerevisiae deletion strains, locus YMR058W, strain fet3, stronger effect = lower value 0.984 | S. cerevisiae deletion strains, locus YMR078C, strain ctf18, stronger effect = lower value 0.974 | S. cerevisiae deletion strains, locus YMR125W, strain sto1, stronger effect = lower value 0.967 | S. cerevisiae deletion strains, locus YMR129W, stronger effect = lower value 1 | S. cerevisiae deletion strains, locus YMR205C, strain PFK2, stronger effect = lower value 0.965 | S. cerevisiae deletion strains, locus YMR223W, strain ubp8, stronger effect = lower value 0.989 | S. cerevisiae deletion strains, locus YMR231W, strain pep5, stronger effect = lower value 1 | S. cerevisiae deletion strains, locus YMR263W, strain SAP30, stronger effect = lower value 0.99 and 1 | S. cerevisiae deletion strains, locus YMR307W, strain GAS1, stronger effect = lower value 1.16 | S. cerevisiae deletion strains, locus YNL067W, strain RPL9B, stronger effect = lower value 0.975 | S. cerevisiae deletion strains, locus YNL071W, strain lat1, stronger effect = lower value 0.998 | S. cerevisiae deletion strains, locus YNL128W, strain TEP1, stronger effect = lower value 1 | S. cerevisiae deletion strains, locus YNL153C, strain GIM3, stronger effect = lower value 1 | S. cerevisiae deletion strains, locus YNL175C, strain NOP13, stronger effect = lower value 0.989 | S. cerevisiae deletion strains, locus YNL197C, strain WHI3, stronger effect = lower value 0.956 | S. cerevisiae deletion strains, locus YNL209W, strain ssb2, stronger effect = lower value 0.987 | S. cerevisiae deletion strains, locus YNL224C, strain SQS1, stronger effect = lower value 0.981 | S. cerevisiae deletion strains, locus YNL233W, strain BNI4, stronger effect = lower value 1.01 | S. cerevisiae deletion strains, locus YNL248C, strain rpa49, stronger effect = lower value 1.02 | S. cerevisiae deletion strains, locus YNL250W, strain rad50, stronger effect = lower value 0.945 | S. cerevisiae deletion strains, locus YNL271C, strain bni1, stronger effect = lower value 0.984 | S. cerevisiae deletion strains, locus YNL298W, strain CLA4, stronger effect = lower value 0.995 | S. cerevisiae deletion strains, locus YNL307C, strain MCK1, stronger effect = lower value 0.977 | S. cerevisiae deletion strains, locus YNL322C, strain KRE1 (second series), stronger effect = lower value 0.976 | S. cerevisiae deletion strains, locus YNL322C, strain KRE1, stronger effect = lower value 0.998 and 1.01 | S. cerevisiae deletion strains, locus YNR049C, strain mso1, stronger effect = lower value 0.987 | S. cerevisiae deletion strains, locus YNR052C, strain pop2, stronger effect = lower value 0.991 | S. cerevisiae deletion strains, locus YOL006C, strain TOP1, stronger effect = lower value 0.981 | S. cerevisiae deletion strains, locus YOL012C, strain htz1 0.761 | S. cerevisiae deletion strains, locus YOL147C, strain pex11, stronger effect = lower value 0.998 | S. cerevisiae deletion strains, locus YOR001W, strain rrp6, stronger effect = lower value 1.01 | S. cerevisiae deletion strains, locus YOR061W, strain CKA2, stronger effect = lower value 0.99 | S. cerevisiae deletion strains, locus YOR069W, strain VPS5, stronger effect = lower value 0.992 | S. cerevisiae deletion strains, locus YOR070C, strain gyp1, stronger effect = lower value 0.997 | S. cerevisiae deletion strains, locus YOR080W, strain dia2, stronger effect = lower value 1.01 | S. cerevisiae deletion strains, locus YOR083W, strain WHI5 (second series), stronger effect = lower value 1 | S. cerevisiae deletion strains, locus YOR083W, strain WHI5, stronger effect = lower value 0.967 | S. cerevisiae deletion strains, locus YOR106W, strain vam3, stronger effect = lower value 0.94 | S. cerevisiae deletion strains, locus YOR136W, strain idh2, stronger effect = lower value 0.994 | S. cerevisiae deletion strains, locus YOR144C, strain elg1, stronger effect = lower value 1 | S. cerevisiae deletion strains, locus YOR184W, strain ser1, stronger effect = lower value 0.99 | S. cerevisiae deletion strains, locus YOR265W, strain rbl2, stronger effect = lower value 0.989 | S. cerevisiae deletion strains, locus YOR270C, strain vph1, stronger effect = lower value 1.05 | S. cerevisiae deletion strains, locus YOR290C, strain snf2, stronger effect = lower value 0.933 | S. cerevisiae deletion strains, locus YOR316C, strain cot1, stronger effect = lower value 0.986 | S. cerevisiae deletion strains, locus YPL051W, strain arl3, stronger effect = lower value 1 | S. cerevisiae deletion strains, locus YPL055C, strain LGE1, stronger effect = lower value 1.02 and 0.989 | S. cerevisiae deletion strains, locus YPL078C, strain atp4, stronger effect = lower value 0.955 | S. cerevisiae deletion strains, locus YPL106C, strain sse1, stronger effect = lower value 0.956 | S. cerevisiae deletion strains, locus YPL240C, strain hsp82, stronger effect = lower value 0.992 | S. cerevisiae deletion strains, locus YPL241C, strain CIN2, stronger effect = lower value 1.01 | S. cerevisiae deletion strains, locus YPR119W, strain clb2, stronger effect = lower value 0.987 | S. cerevisiae deletion strains, locus YPR141C, strain kar3, stronger effect = lower value 0.98 | S. cerevisiae deletion strains, locus YPR163C, strain tif3, stronger effect = lower value 1 | S. cerevisiae deletion strains, locus YPR167C, strain met16, stronger effect = lower value 0.989 | S. cerevisiae deletion strains, strain wtn01, stronger effect = lower value 0.965 | S. cerevisiae strains, strain wild type, stronger effect = lower value 1.01
